Data taken from PubChem BioAssay (NCATS).
Inconclusive results are not listed. Where a call stands in place of a potency, no number is given. Values without a mark were called inactive. Activity calls are given as the source filed them. The call rests on the fitted dose curve; in most records, active means well fitted inhibition curve with a large enough effect; inconclusive means small, poorly fitted or top-dose-only effect; inactive means no such curve, though single readings can be large or run the other way.

How the values were obtained:
[1] = test system: Zika virus NS2B-NS3 protease (unlinked complex); assay: Primary screen GU Rhodamine qHTS for Zika virus inhibitors: Unlinked NS2B-NS3 protease assay (AID 1347159); further: nearly all actives have a fitted effect of over 60% in size
How it was run: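 Percent inhibition came from the 15-min rise in Rhodamine110 fluorescence (1.5 microM substrate, ~15% conversion), normalized to no-inhibitor and no-enzyme wells and Hill-fitted. Unlinked protease, 25 nM, pH 8.0 Tris buffer; compounds up to 114 microM, 15-min preincubation.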

[2] = test system: Zika virus NS2B-NS3 protease (linked construct); assay: Primary screen NINDS Rhodamine qHTS for Zika virus inhibitors (AID 1347160); further: nearly all actives have a fitted effect of over 55% in size
How it was run: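 Rhodamine110-peptide cleavage (1.5 µM substrate) by 25 nM linked NS2B-NS3 enzyme at pH 8.0 (Tris, Tween 20), after 15 min RT preincubation with compounds; 15-min fluorescence change normalized to controls and Hill-fitted.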

C[C@H]1CC(=O)Nc2cccc(-c3cnn(C(C)(C)C)c3)c2N1
Potency [1]: inactive | Potency [2]: inactive

COC1CC(O[C@H]2CC[C@@]3(C)C(CCC4C3[C@H](OC(C)=O)[C@@H](OC(=O)/C=C/c3ccccc3)[C@]3(C)C(C(C)=O)CC[C@]43O)C2)OC(C)C1OC1CC(OC)C(OC2CC(OC)C(OC3OC(C)C(OC4OC(CO)C(O)C(O)C4O)C(OC)C3O)C(C)O2)C(C)O1 (some centres not stated)
activity change, negative = inhibition [1]: -9.68% [at 19.1 µM] | activity change, negative = inhibition [2]: 20.6% [at 10.7 µM]

CC(C)C(=O)OC[C@H]1O[C@H](O[C@H]2O[C@H](CO)[C@@H](O)[C@H](O)[C@H]2O)[C@H](O)[C@@H](O)[C@@H]1O
Potency [1]: inactive | Potency [2]: inactive

COc1cccc(C(=O)N2CCN(C(=O)COc3cccc(C)c3)CC2)c1OC
Potency [1]: inactive | Potency [2]: inactive

N#Cc1ccc2[nH]cc(CCCCN3CCN(c4ccc5oc(C(N)=O)cc5c4)CC3)c2c1
Potency [1]: inactive | Potency [2]: inactive

COC(=O)c1c(C)cc(OC(=O)c2c(C)cc(OC)cc2OC)cc1O[C@@H]1O[C@H](CO)[C@@H](O)[C@H](O)[C@H]1O
Potency [1]: inactive | Potency [2]: inactive

CC[C@@](C)(Nc1ccnc(-c2c[nH]c3ncccc23)n1)C(=O)NCC(F)(F)F
Potency [1]: inactive | Potency [2]: inactive

CC1=C(CCC(C)CC(=O)O)[C@@]2(C)CCCC(C)(C)C2CC1=O (some centres not stated)
Potency [1]: inactive | Potency [2]: inactive

COc1c2c(c(C)c3c1C(=O)OC3)OC1(C)CC(O)C(C(C)(C)O)C(C)(CCC(=O)O)C1C2 (configuration not stated)
Potency [1]: inactive | Potency [2]: inactive

COC(=O)N(C)c1c(N)nc(-c2nn(Cc3ccccc3F)c3ncccc23)nc1N
Potency [1]: inactive | Potency [2]: inactive

CC1=CC2/C=C(\C)CC[C@@H](O)[C@@H](O)[C@@H]3O[C@@H]3C(=O)[C@]23C(=O)N[C@@H](CC(C)C)[C@@H]3[C@@H]1C (some centres not stated)
Potency [1]: inactive | Potency [2]: inactive

COC(=O)C1=CO[C@@H](O[C@@H]2O[C@H](CO)[C@@H](O)[C@H](O)[C@H]2O)[C@@H]2[C@@](C)(O)[C@@H](OC(=O)/C=C/c3ccc(O)cc3)C[C@]12O
Potency [1]: inactive | Potency [2]: inactive

CC1COC(Nc2ccc3ncnc(Nc4ccc(OCc5nccs5)c(Cl)c4)c3c2)=N1 (configuration not stated)
Potency [1]: inactive | Potency [2]: inactive

O=C(O)[C@@H]1C[C@H]2C[C@@H](CCc3nn[nH]n3)CC[C@H]2CN1
Potency [1]: inactive | Potency [2]: inactive

C#CC[C@H](c1nc2cc(Cl)ccc2c(=O)n1Nc1ccccc1)N(CCCN)C(=O)c1cccc(Cl)c1F
Potency [1]: inactive | Potency [2]: inactive

CC(C)=CCC/C(C)=C/CC/C(C)=C/COC1OC(COC2OCC(OC3OCC(O)C(O)C3O)C(O)C2O)C(O)C(OC2OC(C)C(OC3OC(C)C(OC4OCC(OC5OC(C)C(O)C(O)C5O)C(O)C4O)C(O)C3O)C(O)C2O)C1O (configuration not stated)
activity change, negative = inhibition [1]: 15.4% [at 19.1 µM] | activity change, negative = inhibition [2]: -0.102% [at 10.7 µM]

COc1cc(/C=C/C=O)cc(OC)c1O[C@@H]1O[C@H](CO)[C@@H](O)[C@H](O)[C@H]1O
Potency [1]: inactive | Potency [2]: inactive

C=C[C@H]1CN2CC[C@H]1C[C@@H]2C(O)c1ccnc2ccc(OC)cc12 (some centres not stated)
Potency [1]: inactive | Potency [2]: inactive

CC1(C(=O)O)CCCC2(C)C3=CCC4CC3(CCC12)CC4CO (configuration not stated)
Potency [1]: inactive | Potency [2]: inactive

C[C@@H]1CN(Cc2ccccc2)C[C@H]1c1nc2c(cnn2C2CCOCC2)c(=O)[nH]1
Potency [1]: inactive | Potency [2]: inactive

CCOC(=O)CCN(C(=O)c1ccc2c(c1)nc(CNc1ccc(C(=N)N)cc1)n2C)c1ccccn1
Potency [1]: inactive | Potency [2]: inactive

CCCCNc1ccc(-c2ccc(CN3CCOCC3)cn2)c(NC2CCC(O)CC2)c1 (configuration not stated)
Potency [1]: inactive | Potency [2]: inactive

C=C(C(=O)OC)C1C(O)CC2(C)C(=O)CCC(O)(CO)C2C1O (configuration not stated)
Potency [1]: inactive | Potency [2]: inactive

C[C@@H]1O[C@@H](O[C@@H]2[C@@H](O)[C@@H](O[C@]3(CO)O[C@H](CO)[C@@H](O)[C@@H]3OC(=O)/C=C/c3ccc(O)cc3)O[C@H](CO)[C@H]2OC(=O)/C=C/c2ccc(O)cc2)[C@H](O)[C@H](O)[C@H]1O[C@@H]1O[C@@H](C)[C@H](O[C@@H]2OC[C@](O)(CO)[C@H]2O)[C@@H](O)[C@H]1O
Potency [1]: inactive | Potency [2]: inactive

CCC(=O)O[C@H]1C(C)(C)[C@H]([C@@H](O)C(=O)OC)[C@]2(C)C(=O)[C@@]1(O)[C@H]1O[C@]13C1CC(=O)O[C@@H](c4ccoc4)[C@]1(C)CCC32 (some centres not stated)
Potency [1]: inactive | Potency [2]: inactive

C=CC[C@]12C[C@@H](OC)C(=O)C(OC)=C1O[C@@H](c1cc(OC)c3c(c1)OCO3)[C@@H]2C
Potency [1]: inactive | Potency [2]: inactive
